The list is not random: actives were taken first. Their share in the collection is about 2.4%.
D2 ag-1 – agonists of human D2 dopamine receptor; P14416; HEK293 T-REx D2 cells, calcium flux agonist mode; activation, % at 2 µM; 340,000 compounds, 0.53% hits;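 active = activation over 3 SD above normal in the single-dose calcium agonist read, cut at about 30% in these data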; note: 0% is about no effect
Target sequence (P14416 whole entry, looked up): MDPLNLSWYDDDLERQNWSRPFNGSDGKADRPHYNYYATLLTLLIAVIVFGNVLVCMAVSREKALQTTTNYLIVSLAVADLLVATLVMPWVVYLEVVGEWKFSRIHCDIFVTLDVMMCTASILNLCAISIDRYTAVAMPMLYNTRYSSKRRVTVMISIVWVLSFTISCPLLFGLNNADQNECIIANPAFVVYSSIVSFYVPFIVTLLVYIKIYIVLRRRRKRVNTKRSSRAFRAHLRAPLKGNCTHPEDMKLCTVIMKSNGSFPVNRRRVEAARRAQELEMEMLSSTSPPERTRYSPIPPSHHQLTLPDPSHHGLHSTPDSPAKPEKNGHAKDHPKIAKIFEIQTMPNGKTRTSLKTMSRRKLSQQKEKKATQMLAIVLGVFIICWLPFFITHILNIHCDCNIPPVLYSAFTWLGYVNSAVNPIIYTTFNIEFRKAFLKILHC
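Agonism scored from kinetic calcium signal (1 read/sec, 180 s) following compound pin transfer, after a 10 s baseline. Cells: HEK293 Trex line expressing inducible D2 receptor coupled to calcium, dye-loaded after overnight culture at 30 C.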
D2 antagonist – antagonizes the human D2 dopamine receptor; HEK293 TREx D2 cells, calcium flux, dopamine EC80; inhibition, % at 10 µM; 340,000 compounds, 2% hits; P14416; AID 485344; in the data active = inhibition above about 30%; inactive = below that, where a call was filed; note: 0% is about no effect
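Inhibition of EC80 dopamine-driven calcium flux, recorded kinetically, defines activity here; cells are a tetracycline-induced HEK293 T-REx line expressing force-coupled D2.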
D2 PAM-1 – positive allosteric modulators of human D2 dopamine receptor; P14416; HEK293 T-REx D2, calcium flux, EC20 dopamine potentiation; potentiation, % at 10 µM; 340,000 compounds, 0.34% hits;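 active = potentiation over 3 SD above the plate norm, cut at about 30% in these data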; note: 0% is about no effect
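Potentiation of an EC20 dopamine calcium response is measured in a force-coupled, tetracycline-inducible Hek293 Trex D2 line. Compound-only kinetic reads over 180 s flag agonists before dopamine addition.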
D2 PAM-2 – positive allosteric modulators of human D2 dopamine receptor; 360,000 compounds, 0.23% hits; P14416; DiscoveRx D2 beta-arrestin cells, luminescence, 90 min; 100% = 57 uM dopamine signal; potentiation, % (test concentration not listed); AID 624464; in the data active = potentiation above about 50%; inconclusive = mostly about 30% to 49%
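PathHunter D2 cells, attached overnight at 37 deg C, received compound in DMSO plus dopamine at EC20 (50 nM final) for 90 min at 37 deg C. Beta-arrestin recruitment was read as luminescence after 1 h with detection reagent at ambient temperature.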
D2 ag-2 – agonists of human D2 dopamine receptor (beta-arrestin); P14416; DiscoveRx PathHunter D2 beta-arrestin, luminescence, 90 min; 100% = 57 uM dopamine signal; activation, % (no concentration beside the values); 360,000 compounds, 0.084% hits; in the data active = activation above about 40%; inconclusive = between about 15% and that limit
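DiscoveRx PathHunter D2 beta-arrestin cells (2,100/well) attached overnight, then compound-stimulated 90 min at 37 C in HBSS/10 mM HEPES/0.1% Tween-20 buffer; beta-galactosidase complementation read by luminescence after 1 h at ambient temperature. Dopamine 57 uM final (EC100) as control.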
An asterisk follows results filed as active; ? = inconclusive; / = no result given.

SMILES	D2 ag-1	D2 antagonist	D2 PAM-1	D2 PAM-2	D2 ag-2
Cc1cc(C(=O)CSc2nc3ccccc3c(=O)[nH]2)c(C)n1C	0	-10	39*	-8	-1
CC(C)CN(C(=O)c1cccc(S(=O)(=O)N2CCN(c3ccc(F)cc3)CC2)c1)C1CCS(=O)(=O)C1 (stereo unspecified)	0	35*	-8	-21	-4
CCOC(=O)N1CCN(C(=O)CN2C(=O)COc3ccc(C)cc32)CC1	-1	37*	-6	-7	1
Cc1nnc(SCc2ccccc2Cl)c2cc3occc3n12	0	/	3	/	/
COCCSc1nnc(NC(=O)c2ccc([N+](=O)[O-])cc2)s1	/	/	11	0	-2
CCOc1cc(/C=N\Nc2nc(Nc3ccccc3)nc(N3CCOCC3)n2)ccc1OC(=O)c1ccco1	/	/	/	65*	?
CS(=O)(=O)c1ccc2nc(NC(=O)c3cc([N+](=O)[O-])cc([N+](=O)[O-])c3)sc2c1	1	7	1	99*	?
N#CCCN(C(=O)COC(=O)CSc1ccc(Cl)cc1)c1ccccc1	/	/	/	-10	-6
O=[N+]([O-])c1ccc(C2=NN(c3ccccc3)C(c3ccco3)C2)cc1 (stereo unspecified)	56*	-3	3	-6	0
c1ccc(OCCCCN2CCCCC2)cc1	1	0	-14	-12	-2
O=Nc1c(O)ccc2cc(S(=O)(=O)O)ccc12	/	/	/	100*	?
CCc1ccc(N(CC(=O)NC(C)(C)CC)C(=O)CCC(=O)Nc2nccs2)cc1	0	0	-10	-4	-5
CCOC(=O)C1=C(c2ccccc2)NC(SCC(=O)Nc2ccc(C)cc2)=C(C#N)C1c1ccco1 (stereo unspecified)	1	55*	13	-7	0
CCCCN1CC(C)(C)[C@H](CC(=O)NC)C1=O	/	/	/	1	1
COc1c2c(cc3oc(=O)ccc13)OC(C)(C)C=C2	-3	33*	4	-2	4
Cc1ccc(-c2csc(N/N=C/c3ccco3)n2)c(C)c1	0	0	2	56*	12
CCC(=O)NC1CC2CCCC(C1)N2Cc1ccc(C)cc1 (stereo unspecified)	0	93*	-30	-78	-3
CNC(C)C(=O)NC(C(=O)N1CCCC1C(=O)NC1CCCc2ccccc21)C(C)C (stereo unspecified)	-1	-31	-2	-7	1
O=[N+]([O-])c1cccc(-c2ccc(C(=S)N3CCOCC3)o2)c1	0	61*	-1	6	1
CC(=O)c1sc(N/N=C\c2ccc(Br)cc2)nc1C	1	2	10	13	5
Cc1ccccc1-n1c(SCC(=O)Nc2ccc(Cl)cc2Cl)nc(O)cc1=O	0	/	-6	/	/
COc1ccc(OCCOCCN2CCN(C)CC2)cc1	0	-3	-10	-2	-2
CCc1ccc(OCC(=O)NNC(=O)c2ccc(NC(=O)C3CC3)cc2)cc1	0	31*	6	-14	3
COc1cc(C(=O)Nc2c(C(=O)O)[nH]c3ccc(C)cc23)cc(OC)c1OC	-1	34*	19	-9	0
Cc1ccc(NC(=O)CCc2c(C)nc3cc(-c4ccccc4)nn3c2C)cc1F	/	/	-3	/	/
SMILES	D2 ag-1	D2 antagonist	D2 PAM-1	D2 PAM-2	D2 ag-2
CCOCCc1nn2c(=O)cc(COC(=O)c3ccccc3Br)nc2s1	1	/	/	/	/
COc1ccccc1C(=O)COC(=O)Cc1n[nH]c(=O)c2ccccc12	/	/	-11	-1	-5
CCOc1ccccc1OCCCNCc1ccco1	0	31*	-25	-15	-4
COc1ccc2c(c1)c1c(c(=O)n(-c3ccc(C)cc3)c(=O)n1CC(=O)c1ccc(Cl)cc1)n2C	0	/	-3	/	/
Fc1c(F)c(F)c(N/N=C/c2c[nH]c3ccccc23)c(F)c1F	0	-7	13	60*	?
COc1ccccc1NS(=O)(=O)c1cc(C(=O)NCC(c2ccco2)N2CCCCC2)ccc1C (stereo unspecified)	/	/	/	-39	-1
COc1ccc2nc3cc(Cl)ccc3c(Nc3cc(C(C)C)c(O)cc3C)c2c1	-1	31*	-24	-10	10
COc1cccc(CNS(=O)(=O)c2ccc(S(=O)(=O)N3CCCC3)cc2)c1	-1	13	32*	-2	-1
C[C@@H]1CN([C@@H](C)CO)C(=O)c2cc(NS(C)(=O)=O)ccc2O[C@@H](C)CCCCO[C@H]1CN(C)Cc1ccc2c(c1)OCO2	/	/	/	4	0
O=C(c1cccs1)N1CCN(c2ncccn2)CC1	0	15	-10	2	-2
CCN(CCCNC(=O)c1nn(-c2ccc(OC)cc2)c(=O)c2c1c1ccccc1n2C)c1cccc(C)c1	0	/	-2	/	/
COc1cc(NC(=O)c2ccccc2-c2ccccc2)cc(OC)c1	-1	2	3	-10	2
c1ccc(CN2CCC(Nc3ncnc4sccc34)CC2)cc1	1	77*	-19	-13	-4
Cc1ccc(C(C)C)c(OCc2n[nH]c(=S)o2)c1	0	-6	14	-7	2
CCOc1ccc(OCC)c(NC(=O)CSc2nnnn2CC)c1	-1	-20	32*	-16	-3
COc1ccc(N2CCN(CCOc3ccc4c(C)cc(=O)oc4c3)CC2)cc1	1	72*	-34	-42	-1
Cc1ccc(CN2CCSc3ccc(C(=O)N4CCN(c5cccc(C)c5C)CC4)cc32)cc1	0	/	3	/	/
COc1ccc(-n2c(-c3ccc(Br)cc3)n[nH]c2=S)cc1	0	31*	-8	-4	-3
Cc1ccc(-c2c(C(=O)N3CCOCC3)oc(=O)c3ccccc23)cc1	-1	-5	-10	-1	0
COc1cc([C@H]2[C@@H]3CCCC[C@]3(O)CCN2Cc2ccccc2F)ccc1O	0	-3	12	-14	-5
COc1ccccc1OCCCn1c(=O)oc2ccccc21	0	34*	-11	-5	-10
CC1CCCC(NC(=O)c2cn(C)c3ccc(S(=O)(=O)N4CCCC4)cc3c2=O)C1C (stereo unspecified)	0	31*	2	/	/
CC1CCN(CCCNC(=O)c2n[nH]c(=O)c3ccccc23)CC1	0	41*	-13	-37	-1
OCCN1CCN(CC/C=C2/c3ccccc3Sc3ccc(C(F)(F)F)cc32)CC1	2	83*	-22	-29	2
Cc1cccc(NC(=O)c2nc[nH]c2C(=O)N2CCc3ccccc3C2)c1	0	86*	-28	-25	-1
Cc1cccnc1NC1CCCCC1	1	-2	3	-13	1
COc1ccc(CC(=O)NNS(=O)(=O)c2ccc(F)cc2)cc1OC	1	13	-8	?	4

Bioassay records deposited in PubChem by National Center for Advancing Translational Sciences (NCATS).
